In publication PMC5540273 (PLoS ONE, 2017):
Values joined by “and” are separate entries in the source; they are usually repeats but may differ in a detail not shown here. Equal entries are not always repeated. Where two headings read alike, the source gives them in different places.

What was measured:
IRAK3 = conditions: concentration: 1 μM, replicates: in singlicate; n = 1
IRAK4 = conditions: concentration: 1 μM, replicates: in singlicate, n = 1
ITK = conditions: concentration: 1 μM, replicates: in singlicate, n = 1
[1] = system: JAK1(JH1domain-catalytic); conditions: concentration: 1 μM, replicates: in singlicate, n = 1
[2] = system: JAK1(JH2domain-pseudokinase); conditions: concentration: 1 μM, replicates: in singlicate, n = 1
[3] = system: JAK2(JH1domain-catalytic); conditions: concentration: 1 μM, replicates: in singlicate, n = 1
[4] = system: JAK3(JH1domain-catalytic); conditions: concentration: 1 μM, replicates: in singlicate, n = 1
JNK1 = system: T1, JNK1; conditions: concentration: 1 μM, replicates: in singlicate, n = 1
T1 construct: gene MAPK8

JNK2 = system: T2, JNK2; conditions: concentration: 1 μM, replicates: in singlicate, n = 1
T2 construct: gene MAPK9

JNK3 = system: T3, JNK3; conditions: concentration: 1 μM, replicates: in singlicate, n = 1
T3 construct: gene MAPK10

KIT-autoinhibited = conditions: concentration: 1 μM, replicates: in singlicate; n = 1
KIT = conditions: concentration: 1 μM, replicates: in singlicate, n = 1
LATS1 = conditions: concentration: 1 μM, replicates: in singlicate, n = 1
LATS2 = conditions: concentration: 1 μM, replicates: in singlicate, n = 1
LCK = conditions: concentration: 1 μM, replicates: in singlicate; n = 1
LIMK1 = conditions: concentration: 1 μM, replicates: in singlicate, n = 1
LIMK2 = conditions: concentration: 1 μM, replicates: in singlicate; n = 1
LKB1 = system: T4, LKB1; conditions: concentration: 1 μM, replicates: in singlicate, n = 1
T4 construct: gene STK11

LOK = system: T5, LOK; conditions: concentration: 1 μM, replicates: in singlicate, n = 1
T5 construct: gene STK10

LRRK2 = conditions: concentration: 1 μM, replicates: in singlicate; n = 1
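Also: KINOMEscan kinase panel screen.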

Question: For O=C(Nc1n[nH]c2cc(-c3cccc(F)c3)ccc12)C1CC1 [SB-735464], which “%Inh” value (IRAK3) is on record?
Answer: 0%

Question: And the “%Inh” value (IRAK4)?
Answer: 17%

Question: And the “%Inh” value (ITK)?
Answer: 0%

Question: And the “%Inh” value [1]?
Answer: 12%

Question: And the “%Inh” value [2]?
Answer: 23%

Question: And the “%Inh” value [3]?
Answer: 7%

Question: And the “%Inh” value [4]?
Answer: 0%

Question: What about the “%Inh” value (JNK1) of the same compound?
Answer: 23%

Question: What about the “%Inh” value (JNK2) of the same compound?
Answer: 12%

Question: What about the “%Inh” value (JNK3) of the same compound?
Answer: 17%

Question: What about the “%Inh” value (KIT-autoinhibited) of the same compound?
Answer: 1%

Question: And the “%Inh” value (KIT)?
Answer: 33%

Question: What about the “%Inh” value (LATS1) of the same compound?
Answer: 0%

Question: And the “%Inh” value (LATS2)?
Answer: 18%

Question: And the “%Inh” value (LCK)?
Answer: 3%

Question: And the “%Inh” value (LIMK1)?
Answer: 0%

Question: And the “%Inh” value (LIMK2)?
Answer: 0%

Question: And the “%Inh” value (LKB1)?
Answer: 0%

Question: And the “%Inh” value (LOK)?
Answer: 6%

Question: What about the “%Inh” value (LRRK2) of the same compound?
Answer: 0%

Question: For CC(C)(C)n1cnc2c(N)ncnc21 [SKF-97359], which “%Inh” value (IRAK3) is on record?
Answer: 0%

Question: What about the “%Inh” value (IRAK4) of the same compound?
Answer: 0%

Question: And the “%Inh” value (ITK)?
Answer: 4%

Question: What about the “%Inh” value [1] of the same compound?
Answer: 0%

Question: What about the “%Inh” value [2] of the same compound?
Answer: 0%

Question: What about the “%Inh” value [3] of the same compound?
Answer: 0%

Question: What about the “%Inh” value [4] of the same compound?
Answer: 18%

Question: And the “%Inh” value (JNK1)?
Answer: 20%

Question: And the “%Inh” value (JNK2)?
Answer: 0%

Question: And the “%Inh” value (JNK3)?
Answer: 2%

Question: What about the “%Inh” value (KIT-autoinhibited) of the same compound?
Answer: 30%

Question: What about the “%Inh” value (KIT) of the same compound?
Answer: 0%

Question: What about the “%Inh” value (LATS1) of the same compound?
Answer: 24%

Question: And the “%Inh” value (LATS2)?
Answer: 0%

Question: What about the “%Inh” value (LCK) of the same compound?
Answer: 0%

Question: And the “%Inh” value (LIMK1)?
Answer: 0%

Question: What about the “%Inh” value (LIMK2) of the same compound?
Answer: 0%

Question: What about the “%Inh” value (LKB1) of the same compound?
Answer: 56%

Question: And the “%Inh” value (LOK)?
Answer: 0%

Question: And the “%Inh” value (LRRK2)?
Answer: 0%

Question: With CC(C)(CN)c1nc(-c2ccc(Cl)c(O)c2)c(-c2ccncc2)[nH]1.O=C(O)C(F)(F)F [SB-477794] as the compound, how does the “%Inh” value (IRAK3) read?
Answer: 0%

Question: What about the “%Inh” value (IRAK4; 1 µM) of the same compound?
Answer: 43% and 0%

Question: And the “%Inh” value (ITK; 1 µM)?
Answer: 9% and 0%

Question: And the “%Inh” value ([1]; 1 µM)?
Answer: 28% and 15%

Question: What about the “%Inh” value ([2]; 1 µM) of the same compound?
Answer: 0% and 2%

Question: And the “%Inh” value ([3]; 1 µM)?
Answer: 18% and 8%

Question: What about the “%Inh” value ([4]; 1 µM) of the same compound?
Answer: 0% and 28%

Question: What about the “%Inh” value (JNK1; 1 µM) of the same compound?
Answer: 41% and 32%

Question: And the “%Inh” value (JNK2; 1 µM)?
Answer: 85% and 80%

Question: And the “%Inh” value (JNK3; 1 µM)?
Answer: 93.6% and 92.8%

Question: And the “%Inh” value (KIT-autoinhibited)?
Answer: 0%

Question: What about the “%Inh” value (KIT; 1 µM) of the same compound?
Answer: 66% and 58%

Question: And the “%Inh” value (LATS1; 1 µM)?
Answer: 7% and 39%

Question: What about the “%Inh” value (LATS2; 1 µM) of the same compound?
Answer: 86% and 89%

Question: What about the “%Inh” value (LCK) of the same compound?
Answer: 99.2%

Question: And the “%Inh” value (LIMK1; 1 µM)?
Answer: 0% and 2%

Question: And the “%Inh” value (LIMK2)?
Answer: 0%

Question: What about the “%Inh” value (LKB1; 1 µM) of the same compound?
Answer: 0% and 31%

Question: And the “%Inh” value (LOK; 1 µM)?
Answer: 99.1% and 98.2%

Question: And the “%Inh” value (LRRK2)?
Answer: 0%

Question: How did the “%Inh” value (IRAK3) turn out when N#Cc1c(N2CCOCC2)sc(-c2ccn[nH]2)c1-c1ccc(Cl)cc1 was run?
Answer: 16%

Question: What about the “%Inh” value (IRAK4) of the same compound?
Answer: 1%

Question: What about the “%Inh” value (ITK) of the same compound?
Answer: 6%

Question: What about the “%Inh” value [1] of the same compound?
Answer: 0%

Question: What about the “%Inh” value [2] of the same compound?
Answer: 29%

Question: And the “%Inh” value [3]?
Answer: 22%

Question: And the “%Inh” value [4]?
Answer: 0%

Question: And the “%Inh” value (JNK1)?
Answer: 40%

Question: And the “%Inh” value (JNK2)?
Answer: 23%

Question: And the “%Inh” value (JNK3)?
Answer: 43%

Question: What about the “%Inh” value (KIT-autoinhibited) of the same compound?
Answer: 1%

Question: And the “%Inh” value (KIT)?
Answer: 25%

Question: And the “%Inh” value (LATS1)?
Answer: 22%

Question: What about the “%Inh” value (LATS2) of the same compound?
Answer: 15%

Question: What about the “%Inh” value (LCK) of the same compound?
Answer: 13%

Question: And the “%Inh” value (LIMK1)?
Answer: 6%

Question: And the “%Inh” value (LIMK2)?
Answer: 0%

Question: What about the “%Inh” value (LKB1) of the same compound?
Answer: 25%

Question: What about the “%Inh” value (LOK) of the same compound?
Answer: 5%

Question: And the “%Inh” value (LRRK2)?
Answer: 0%
